Experimental data reported in PubChem BioAssay AID720514 (Broad Institute, 2013).
The whole screen tested about 2,100 compounds, of which about 300 (14%) were called active. About 2% were inconclusive and are not listed.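 How the source made its calls: active means every replicate test run called active, with the signal falling and half-maximal concentration within twice the top valid dose; inconclusive means the replicate test runs disagree in their calls; inactive means every test run inactive, including effects in the opposite direction.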 The list is a sample of the results. Entries with a potency or affinity are not part of this list.

Assay: reduced cellular PGC1a acetyl-lysine signal – cell-based, cherry-picked samples, dose response (AID 720514);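 further: 0% = neutral control wells and -100% = positive control wells; actives lower the acetylation signal so they count as inhibitors of PGC1a acetylation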
Settings: U2OS PGC1a acetylation, AlphaLISA, overnight; series mostly up to 19.5 µM; activity change, negative = inhibition: at the top concentration

Activity change, negative = inhibition, inactive:
O=C(NN1c2ccccc2CCc2ccccc21)c1ccccc1Br 40.2%, CCOCCn1c(CN(Cc2ccccc2)Cc2ccccc2)nc2c1c(=O)n(C)c(=O)n2C 57.7%, CC(=O)Nc1nonc1-c1nc2ccccc2n1Cc1ccccc1 61.9%, CCOC(=O)CNS(=O)(=O)c1cc(-c2nnc(Nc3ccc4c(c3)OCO4)c3ccccc23)ccc1C 97.1%, O=C(COCc1cc(-c2ccc3c(c2)OCO3)on1)Nc1cccnc1 386%, O=C(COc1ccc([N+](=O)[O-])cc1)Nc1ccc(C(=O)NCc2cccnc2)cc1 222%, CCOC(=O)C(NC(=O)c1ccccc1OCC)(Nc1ncccn1)C(F)(F)F (centres undefined) 76%, Cc1c(C(=O)OCC(=O)c2c(N)n(CC(C)C)c(=O)n(C)c2=O)oc2ccccc12 77.1%, Cc1ccc(S(=O)(=O)N2CCN(S(=O)(=O)c3ccc(C)cc3)C2c2ccccc2)cc1 114%, COc1ccc(C2N(S(=O)(=O)c3ccccc3)CCN2S(=O)(=O)c2ccc(C)cc2)cc1 (centres undefined) 75.1%, O=C(NCc1cccs1)c1ccc(Cl)c(S(=O)(=O)N2CCCC2)c1 48.1%, COc1ccc(C(CNC(=O)c2cccc(N(C)C)c2)N2CCCC2)cc1 (centres undefined) 51%, C[C@@H]1CN([C@H](C)CO)C(=O)c2c(c3ccccc3n2C)-c2ccccc2CO[C@@H]1CN(C)C(=O)[C@H](C)c1ccccc1 334%, COc1cc(CNC(=O)c2cc(-c3cc(C)cc(F)c3)n[nH]2)cc(OC)c1 58.1%, Cc1ccc(NC(=O)c2c(C(F)(F)F)nn(C)c2SCc2ccc(Cl)cc2)cc1C 98.7%, CC(=O)Nc1cc(C(=O)OCc2cccc([N+](=O)[O-])c2)ccc1C 36.4%, O=C(Nc1c(F)cccc1F)c1ccc(-n2cncn2)nc1 41.6%, CC(C)(C)c1ccc(C(=O)Nc2ccc(C(=O)NCc3cccnc3)cc2)cc1 239% [at 10 µM], Cc1ccc(C(=O)c2c[nH]c(C(=O)NCc3cccnc3)c2)cc1 247%, CCO[C@H]1OC(C(=O)N2CCCCCCC2)=C[C@@H](C2CCCCC2)[C@@H]1CCCO 74.3%, Cc1cc(=O)oc2cc(OCC(=O)OCC(=O)Nc3ccccc3F)ccc12 32%, C[C@@H]1CN([C@@H](C)CO)C(=O)c2c(c3ccccc3n2C)-c2ccccc2CO[C@@H]1CN(C)C(=O)c1ccccc1 239%, C[C@@H]1CN([C@H](C)CO)C(=O)c2c(c3ccccc3n2C)-c2ccccc2CO[C@@H]1CN(C)C(=O)c1ccccc1 176% [at 21 µM], CC(C)c1ccc(NC(=O)c2ccc3c(c2)CCN3S(C)(=O)=O)cc1 64.3%, COc1ccc(-c2cnc3c(c2)C(=O)N([C@H](C)CO)C[C@@H](C)[C@H](CN(C)C(=O)C2CCC2)O3)cc1 -4.7%, COc1ccc(C#Cc2cnc3c(c2)C(=O)N([C@H](C)CO)C[C@H](C)[C@H](CN(C)S(=O)(=O)c2cccs2)O3)cc1OC 41.9%, COc1ccc(NC(=O)N(C)C[C@H]2OCc3ccccc3-c3c(n(C)c4ccccc34)C(=O)N([C@@H](C)CO)C[C@H]2C)c(OC)c1 147% [at 21 µM], COc1ccc(C#Cc2cnc3c(c2)C(=O)N([C@H](C)CO)C[C@H](C)[C@H](CN(C)S(=O)(=O)c2cccc(F)c2)O3)cc1OC 41.5%, O=C(Nc1ccc(-c2noc(-c3cccs3)n2)cc1)c1cccnc1 185%, CCOC(=S)SCC(=O)Nc1nc(C)c(C)s1 226% [at 10 µM], CC(=O)n1cc([C@@H]2C=C(C(=O)Nc3ccccc3)O[C@H](OCc3ccc(CO)cc3)C2)c2ccccc21 69.2%, Cc1cc(C(=O)NNS(=O)(=O)c2ccccc2C(F)(F)F)nn1C(C)(C)C 455%, C[C@@H]1CN([C@@H](C)CO)C(=O)c2c(c3ccccc3n2C)-c2ccccc2CO[C@@H]1CN(C)C(=O)Nc1ccccc1C(F)(F)F 192% [at 21 µM], COc1cccc(S(=O)(=O)N(C)C[C@@H]2Oc3cc(C4=CCCC4)ccc3S(=O)(=O)N([C@H](C)CO)C[C@@H]2C)c1 55.1%, O=C(NC(Nc1cc(C(F)(F)F)ccc1Cl)C(=O)c1ccccc1)c1ccccc1 (centres undefined) 45.2%, CCN(CC)CCNC(=O)c1ccc2c(c1NCCO)C(=O)c1ccccc1C2=O 38.6%, CCCCn1c(CN(Cc2ccccc2)Cc2ccccc2)nc2c1c(=O)n(C)c(=O)n2C 89.1%, CN1Cc2c(N3CCOCC3)nc3sc(C(=O)c4ccc(Br)cc4)c(N)c3c2CC1(C)C 79.9% [at 10 µM], O=C(c1ccccc1)C(O)(Cc1ccccc1)c1ccccc1 (centres undefined) 110%, COc1ccc(S(=O)(=O)N2CCOCC2)cc1NC(=O)CCNC(=O)c1ccc([N+](=O)[O-])cc1 273%, CC1CCN(S(=O)(=O)c2ccc(NC(=O)c3ccccc3F)cc2)CC1 40.4%, CCOC(=O)C1=CC[C@@H](c2ccc(OC)cc2)N(S(=O)(=O)c2ccc(C)cc2)[C@H]1CC 101%, CN(C(=O)C1CC1)C1CCS(=O)(=O)C1 (centres undefined) 46.2%, CCOc1ccccc1NC(=O)CSc1cn[nH]n1 52.7%, O=S1(=O)CCOC[C@H](CC2CCCCC2)N1Cc1ccc(F)cc1 51.9%, COc1ccc([C@H]2/C=C\CN(S(=O)(=O)/C=C/c3ccccc3)[C@@H](C)C(=O)N2Cc2ccc(F)cc2)cc1 129%, Cc1ccc(CN(CC(O)COc2cccc3[nH]cc(C)c23)C(C)(C)C)cc1 (centres undefined) 79.6%, C#CCN1[C@H](/C=C/C2CC2)[C@H](Cc2ccccc2)OC(=O)[C@@H]1[C@@H]1N[C@@H](C(=O)OC)C(C)(C)S1 -3.54%, CCCN(CCC)CCNC(=O)c1cc2c(=O)n(CC)c3ccccc3c2s1 37.5%, COc1ccc(S(=O)(=O)N2CCOCC2)cc1NC(=O)CCNC(=O)c1ccc(Cl)cc1 218%, C[C@H]1CN([C@@H](C)CO)C(=O)c2cc(/C=C/c3ccccc3)cnc2O[C@H]1CN(C)C(=O)CN(C)C 48.2%, Cc1ccccc1-c1ccc2c(c1)O[C@H](CN(C)Cc1ccncc1)[C@@H](C)CN([C@@H](C)CO)S2(=O)=O 60.3%, COc1ccc(S(=O)(=O)N(C)C[C@H]2Oc3cc(C4=CCCC4)ccc3S(=O)(=O)N([C@H](C)CO)C[C@@H]2C)cc1 13.2%, C[C@@H]1CN([C@@H](C)CO)C(=O)c2cc(C#CC3CCCC3)cnc2O[C@H]1CN(C)C(=O)Nc1ccccc1 18.7%, CC(C)C#Cc1cnc2c(c1)C(=O)N([C@@H](C)CO)C[C@@H](C)[C@@H](CN(C)C(=O)c1ccccn1)O2 34.9%, C[C@H](CO)N1C[C@H](C)[C@H](CN(C)Cc2ccc(C(=O)O)cc2)Oc2ncc(-c3ccccc3)cc2C1=O 50.4%, COc1ccc(C)cc1NS(=O)(=O)c1ccc(NC(=O)CN(c2cc([N+](=O)[O-])ccc2C)S(C)(=O)=O)cc1 277%, CCOC(=O)CCc1c(C)c2ccc(O)cc2oc1=O 40.2%, OCc1ccc2c(c1)c(-c1ccc3c(c1)OCCO3)c(-c1ccccc1)n2-c1ccccc1 227%, CCCCCOC(=O)Cc1c(O)c2ccccc2n(C)c1=O 34.1%, CC(OC(=O)C1CCCC1)C(=O)Nc1ccc(C(N)=O)cc1 (centres undefined) 42%, CCCCN(CC)CCCNC(=O)c1cc2c(=O)n(CC)c3ccccc3c2s1 77.5%, C[C@H](CO)N1C[C@H](C)[C@@H](CN(C)Cc2ccc3c(c2)OCO3)Oc2cc(Br)ccc2S1(=O)=O 41%, CC(C)CC#Cc1ccc2c(c1)O[C@H](CN(C)Cc1ccccc1)[C@H](C)CN([C@@H](C)CO)S2(=O)=O 19.1%, C[C@@H]1CN([C@@H](C)CO)C(=O)c2cc(/C=C/c3ccccc3)cnc2O[C@@H]1CN(C)Cc1cccnc1 34% [at 21 µM], C[C@@H]1CN([C@@H](C)CO)C(=O)CCCn2nncc2CO[C@H]1CN(C)CC1CCCCC1 29.3%, COc1ccccc1/C=C1\SC(=S)N(CCC(=O)NCCCn2ccnc2)C1=O 55.3% [at 5 µM], COc1cccc(NC(=O)N(C)C[C@H]2OCc3ccccc3-c3c(n(C)c4ccccc34)C(=O)N([C@@H](C)CO)C[C@@H]2C)c1 40%, C[C@@H]1CN([C@@H](C)CO)C(=O)c2c(c3ccccc3n2C)-c2ccccc2CO[C@@H]1CN(C)C(=O)c1cc(Cl)cc(Cl)c1 84%, C[C@H](CO)N1C[C@H](C)[C@@H](CN(C)CC2CCCCC2)Oc2c(NC(=O)c3nc4ccccc4s3)cccc2C1=O -3.98%, C[C@H](CO)N1C[C@H](C)[C@H](CN(C)Cc2ccc(C(=O)Nc3ccccc3N)cc2)Oc2c(NC(=O)c3ccncc3)cccc2C1=O 66.6% [at 16 µM], C[C@H]1CN([C@@H](C)CO)S(=O)(=O)c2ccc(C#CCN(C)C)cc2O[C@@H]1CN(C)Cc1ccc2c(c1)OCO2 63.7%, Nc1c(C(=O)c2ccccc2)sc2nsc(SCCN3CCCC3)c12 56.7%, COc1ccc(S(=O)(=O)Nc2ccc3c(c2)C(=O)N([C@H](C)CO)C[C@H](C)[C@H](CN(C)S(=O)(=O)c2cn(C)cn2)OCCCC[C@@H](C)O3)cc1 39.9% [at 21 µM], COC(=O)C(Nc1ccccc1Cl)(c1cc(C)c(O)c(C)c1)C(F)(F)F (centres undefined) 63.8%, CC(C)(C)c1ccc(C(=O)c2c[nH]c(C(=O)NCc3cccnc3)c2)cc1 303%, CCN(CC)CCCn1c(=S)[nH]c2cc(Cl)ccc2c1=O 119%, N#Cc1ccc(C(=O)CSc2nnc(-c3ccc(C(F)(F)F)cn3)s2)cc1 45.1%, O=C(CSc1nc2ccccc2c(=O)n1CC1CCCO1)N1CCN(c2ccccc2)CC1 (centres undefined) 30.9%, Cn1cc(-c2ccc(C(=O)NCc3cccc(Cl)c3)c3occc23)cn1 72.5%, Cc1ccc2[nH]cc(C(=O)CN3CCN(c4ccccc4F)CC3)c2c1 58.1%, O=C(Nc1ccc(OCC(=O)N2CCC(Cc3ccccc3)CC2)cc1)c1ccco1 111%, COc1ccc(NC(=O)N2CCN(c3ccc([N+](=O)[O-])cc3)CC2)cc1 85.4%, COc1ccc(C2C(C(=O)Nc3ccccc3)=C(C)Nc3nc(CCCO)nn32)cc1 (centres undefined) 69.2%
